# Results from PubChem BioAssay AID2314 (National Center for Advancing Translational Sciences (NCATS), 2010).
# The campaign covered roughly 300,000 compounds. About 37,000 (12%) were called active. The entries come from a sample that favours actives as a whole. Values without a mark were called inactive. Rule as the data show it: active = max response mostly above about 13% (no sharp cut-off); inactive = mostly below about 14%.
# Assay: Cycloheximide Counterscreen for Small Molecule Inhibitors of Shiga Toxin; also: read at 38.3 µM for the half of the compounds with a filed dose; 0% is about no effect
# Details: cell reporter, cycloheximide protein synthesis inhibition counterscreen; stronger effect = higher value
row,Compound,max response
1,CC(=O)N1c2ccccc2N(Cc2ccc([N+](=O)[O-])cc2)C(=O)C1(C)C,10.6%
2,CC(=O)Oc1cc2c(C(=O)NCCN3CCOCC3)c(C)oc2c2ccccc12,23.5% (active)
3,O=C(CN1C(=O)c2cccnc2Oc2ccc(Cl)cc21)NCCc1ccccc1,18.6%
4,Cc1cc(Cl)ccc1OCCCC(=O)Nc1cccc(-n2cnnn2)c1,1.51%
5,O=C(Nc1cccc(F)c1)NC1CCCCCCC1,52.8% (active)
6,CC(C)c1nc(-c2ccccn2)no1,22.8% (active)
7,CCCOc1cccc(C(=O)Nc2nnn(CCC)n2)c1,26.2% (active)
8,Cc1c(C)c(C)c(S(=O)(=O)NCCc2ccccn2)c(C)c1C,-3.58%
9,C=CCn1c(CNS(=O)(=O)c2ccc(Br)cc2)nnc1SC,-1.32%
10,CC/C(=N\NC(=O)c1ccccc1O)c1c(O)n(Cc2ccccc2)c(=O)[nH]c1=O,23% (active)
11,Nc1nc(NCC2CCCO2)nc(Nc2ccccc2F)c1[N+](=O)[O-] (configuration not stated),-2.31%
12,COC(=O)c1ccc(C(NC(=O)OCc2ccccc2)/C(F)=C/[C@@H](C)C(=O)O)cc1 (some centres not stated),6.37%
13,Cc1ccc(C(=O)OC2CCCN(C)C2)cc1 (configuration not stated),6.14%
14,Cc1ccc(S(=O)(=O)/N=C(/Nc2ccccn2)c2ccc(Cl)cc2)cc1,18.6% (active)
15,Cc1ccc(NC(=O)Cn2cccc2C2=NC(c3ccccc3)CO2)c(C)c1 (configuration not stated),-4.36%
16,COC(=O)CSc1nccc(-c2cccs2)n1,17%
17,C=C(C)C(=O)O[C@H]1C/C(C)=C\C(=O)/C=C(\C)[C@H](O)[C@@H]2OC(=O)C(=C)[C@@H]21,41.8% (active)
18,CNC(=S)N/N=C/c1ccc(N2CCOCC2)s1,13.7%
19,C=CCOC(=O)C1=C[C@@H](c2ccccc2)C[C@@H](OCc2ccc(CO)cc2)O1,8.03%
20,O=C(NCCc1ccccn1)c1cc(-c2ccc(Cl)cc2)nc2ccccc12,-4.89%
21,CCOC(=O)c1cnc(SCC(=O)Nc2cccc(OC)c2)nc1N,-6%
22,Cc1ccc(S(=O)(=O)N(Cc2ccccc2)c2ccccn2)cc1[N+](=O)[O-],2.38%
23,OCCCN1c2ccccc2Nc2nnc(-c3ccccc3)cc21,36.8% (active)
24,Cc1ccc(S(=O)(=O)CC(=O)Nc2nnc(C)s2)cc1,-6.45%

row,Compound,max response
1,Cc1cccc(C(=O)NC(=S)N(C)C2CCCCC2)c1,61% (active)
2,COc1ccc(NC(=O)CNC(=O)Cn2ccc3ccccc3c2=O)c(OC)c1,-1.76%
3,CCC(=O)N1CCc2cc(S(=O)(=O)CCC(=O)N3CCN(c4ccccc4F)CC3)ccc21,2.85%
4,Cc1ccc(S(=O)(=O)NCC(=O)N2CCN(c3ccccn3)CC2)cc1,-5.16%
5,O=C(NC(Cc1c[nH]c2ccccc12)C(=O)N/N=C/c1ccc(Br)cc1)c1cccs1 (configuration not stated),1.73%
6,Cc1cc(C)n(-c2nnc(N3CCN(c4ccccc4)CC3)nn2)n1,22.1% (active)
7,COC(=O)c1ccc(Oc2nc(Nc3ccc(F)cc3)nc(N3CCCC3)n2)cc1,0.283%
8,CC(=O)Nc1ccc(N2CCOCC2)c(C(=O)Nc2cccc(C)c2)c1,-4.06%
9,Cc1cccc(-n2ncc(Cl)c(Cl)c2=O)c1,-10%
10,Cn1cc([N+](=O)[O-])c(C(=O)Nc2cnn(Cc3ccc(F)cc3)c2)n1,9.36%
11,CCCCC(=O)Nc1ccccc1N1CCN(c2ccc(F)cc2)CC1,5.13%
12,C/C(=N\Nc1nc(Nc2ccccc2)nc(N2CCOCC2)n1)c1cccs1,14.5%
13,Cc1cc(C)cc(C(=O)N(CCc2ccccc2)C2=CC3CCC(C2)N3C)c1 (configuration not stated),3.92%
14,COc1ccc(NC(=O)N2CCCC2C(=O)NCc2ccccc2Cl)cc1 (configuration not stated),-3.43%
15,Cc1ccccc1N1CC(C(=O)Nc2ccc3c(c2)OCO3)CC1=O (configuration not stated),15.7%
16,COc1ccc(/C=N/NC(=O)c2ccccc2)cc1OS(=O)(=O)c1ccccc1,17.9% (active)
17,CNC(=S)N/N=C1\C2CN3CCN(C2)CC1(c1ccccc1)C3,0.185%
18,CC(C)NC(=O)N1CCN(c2ccncc2S(=O)(=O)N2CCCCC2)CC1,0.305%
19,CCn1c(SCC(=O)Nc2ccc3c(c2)OCCO3)nnc1-c1ccncc1,2.74%
20,Cc1ccc(C)c(NC(=O)c2cc(-c3cc(C)cc(C)c3O)n[nH]2)c1,5.99%
21,Cc1c(C(=O)NCc2ccccc2)cnn1-c1ccccc1,22.7%
22,Cc1ccc(NC(=O)NC(=O)CSc2nnc(-c3ccc(OC(F)F)cc3)n2N)c(C)c1,11.8%
23,COc1ccc(CC(NC(C)=O)C(=O)NC2CCN(C(=O)c3ccc(Cl)cc3)CC2)cc1 (configuration not stated),-8.8%
